Results from PubChem BioAssay (NCI).
The panel holds about 83,000 compounds, 20% with a hit somewhere; the sample as a whole holds those more often.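 Cell lines were cultured in 96-well plates, exposed to a single compound concentration, and assessed for percent growth 48 hours later.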 Calls of active or inactive are those of the source. Rule for the calls: active = growth percent below 10; inactive = the rest.

Test system: 786-0 renal
Experiment: NCI-60 one-dose screen, 48 h (100 = growth as untreated, 0 = no growth, -100 = all killed)
Conditions: 1 µM

Structure (SMILES)	growth
CC/C(=C(\c1ccc(O)cc1)c1ccc(OCCN(C)C(=O)COCCNC(=O)Cc2ccc3c(c2)CN([C@@H]2CCC(=O)NC2=O)C3=O)cc1)c1ccccc1	94% (inactive)
CC/C(=C(\c1ccc(O)cc1)c1ccc(OCCN(C)C(=O)CCOCCNC(=O)c2ccc3c(c2)CN([C@@H]2CCC(=O)NC2=O)C3=O)cc1)c1ccccc1	96.6% (inactive)
CC/C(=C(/c1ccc(O)cc1)c1ccc(OCCN(C)C(=O)COCCOCCNC(=O)c2ccc3c(c2)CN([C@@H]2CCC(=O)NC2=O)C3=O)cc1)c1ccccc1	94% (inactive)
CC/C(=C(/c1ccc(O)cc1)c1ccc(OCCN(C)C(=O)CCOCCNC(=O)Cc2ccc3c(c2)CN([C@@H]2CCC(=O)NC2=O)C3=O)cc1)c1ccccc1	97.2% (inactive)
CC/C(=C(/c1ccc(O)cc1)c1ccc(OCCN(C)C(=O)COCCOCCNC(=O)Cc2ccc3c(c2)CN([C@@H]2CCC(=O)NC2=O)C3=O)cc1)c1ccccc1	96% (inactive)
CC/C(=C(\c1ccc(O)cc1)c1ccc(OCCNC)cc1)c1ccccc1	89.7% (inactive)

Same assay, conditions: 10 µM

Structure (SMILES)	growth
CC/C(=C(\c1ccc(O)cc1)c1ccc(OCCN(C)C(=O)COCCNC(=O)Cc2ccc3c(c2)CN([C@@H]2CCC(=O)NC2=O)C3=O)cc1)c1ccccc1	90.6% (inactive)
CC/C(=C(\c1ccc(O)cc1)c1ccc(OCCN(C)C(=O)CCOCCNC(=O)c2ccc3c(c2)CN([C@@H]2CCC(=O)NC2=O)C3=O)cc1)c1ccccc1	93.4% (inactive)
CC/C(=C(/c1ccc(O)cc1)c1ccc(OCCN(C)C(=O)COCCOCCNC(=O)c2ccc3c(c2)CN([C@@H]2CCC(=O)NC2=O)C3=O)cc1)c1ccccc1	96.7% (inactive)
CC/C(=C(/c1ccc(O)cc1)c1ccc(OCCN(C)C(=O)CCOCCNC(=O)Cc2ccc3c(c2)CN([C@@H]2CCC(=O)NC2=O)C3=O)cc1)c1ccccc1	84.2% (inactive)
CC/C(=C(/c1ccc(O)cc1)c1ccc(OCCN(C)C(=O)COCCOCCNC(=O)Cc2ccc3c(c2)CN([C@@H]2CCC(=O)NC2=O)C3=O)cc1)c1ccccc1	80.7% (inactive)
CC/C(=C(\c1ccc(O)cc1)c1ccc(OCCNC)cc1)c1ccccc1	76.7% (inactive)
